From PubChem BioAssay AID2546 (National Center for Advancing Translational Sciences (NCATS), 2010) come the findings set out here.

Each structure is given as a SMILES string. About 11,000 (3.5%) of roughly 310,000 compounds were called active. Entries that show only a call come without a potency. About 8% were inconclusive and are not listed. Calls come from the whole dose curve; as a rule, active = well fitted inhibition curve with a large enough effect; inconclusive = small, poorly fitted or top-dose-only effect, or effect the other way; inactive = flat fitted curve, though single readings scatter. For the sample, actives were picked, then their nearest neighbours and some compounds at random.
Potency is the fitted concentration of half-maximal effect.

A short description of the experiment: VP16 counterscreen qHTS for inhibitors of ROR gamma transcriptional activity.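 Note: Gal4-VP16 expression switched on by copper sulfate through the metallothionein promoter; nearly all actives have a fitted effect of over 50% in size.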 To be noted: Drosophila S2 Gal4-VP16 UAS-luciferase, luminescence, 20 h; series mostly up to 53.6 µM. In general terms: Counterscreens check selectivity or assay interference.
Turning to `CC(=O)c1sc(NC(=O)c2ccc(C)cc2)nc1C`, the Potency result was “inactive”.

Regarding `O=C(CNC(=O)OCc1ccccc1)NC1CCCCNC1=O` (stereo not drawn), the Potency result is “inactive”.

In the case of `Oc1ccc(N=Nc2nccs2)c(O)c1`, the Potency entry is “inactive”.

Take `CC(=O)NCCc1nc2cc(NC(=O)c3ccccc3)ccc2n1C`: the Potency entry is “inactive”.

As for `COc1ccc(C(=O)NNC(=S)NC(=O)c2ccccc2)cc1`, the Potency was 8.91 µM (active).

For the molecule `COc1ccc(N2CCN(S(=O)(=O)CCNC(=O)C34CC5CC(CC(C5)C3)C4)CC2)cc1`, the Potency result is “inactive”.

On to `CSc1ncc(Cl)c(C(=O)Nc2cc(C)ccc2C)n1`, for which the Potency result was “inactive”.

Take `Cc1c(NC(=O)Nc2ccccc2)cccc1[N+](=O)[O-]`: the Potency result is “inactive”.

As to `Cc1ccc2c(=O)cc(C(=O)NCCc3ccc(S(N)(=O)=O)cc3)oc2c1C`, the Potency result was “inactive”.

Consider `O=C(C1CC(=O)N(c2ccc(Br)cc2)C1)N1CCCC1` (stereo not drawn), for which the Potency entry was “inactive”.

`Cc1cccc(C(=O)Nc2ccc(Oc3cnccn3)cc2)c1`: the Potency entry was “inactive”.

Take `CCN(CC)CCCNC(=O)c1cc2c(=O)[nH]c3ccc(C)cc3c2s1`: the Potency result is “inactive”.

With `Cc1cccc(NC(=O)c2sc3nc(N4CCOCC4)c4c(c3c2N)CCCC4)c1`, the Potency result was “inactive”.

Turning to `Clc1ccc(-c2nnc(SCc3nc4ccccc4s3)o2)cc1`, the Potency result is “inactive”.

`Cc1ccc(C2=Nc3c(ccc4ccccc34)C(c3ccncc3)=NN2)cc1`: the Potency result is “inactive”.

`COC(=O)[C@H](C)NC(=O)Nc1ccc(OC(F)(F)F)cc1`: the Potency entry is “inactive”.

With `O=C(c1ccc(Cl)cc1)n1cnc2ccccc21`, the Potency result was “inactive”.

Consider `COc1ccc(C(=O)NCc2nnc(SCC(=O)Nc3cccc(OC)c3)o2)cc1`, for which the Potency result is “inactive”.

For the molecule `O=C(Nc1cccc(C(F)(F)F)c1)c1cc(Br)cc(Br)c1O`, the Potency was 4.47 µM (active).

On to `CCC1=Nc2cc(C(=O)NCCN3CCCC3)ccc2Sc2ccc(C)cc21`, for which the Potency entry is “inactive”.

With `Cc1ccc2cccc(OCCCOc3ccccc3CO)c2n1`, the Potency result is “inactive”.

In the case of `COc1ccccc1Oc1ccc(S(=O)(=O)Nc2cccnc2)cc1`, the Potency is 17.8 µM (active).

On to `COc1ccc(-c2nc3ccccc3c(=O)n2CCc2ccc(O)cc2)cc1`, for which the Potency result is “inactive”.

`CCn1c2ccc(F)cc2c2nnc(SCCN3CCOCC3)nc21`: the Potency result was “inactive”.

As for `CCOc1ccc2[nH]c(=O)c(CN(CCCO)S(=O)(=O)c3ccc(F)cc3)cc2c1`, the Potency entry was “inactive”.

For the molecule `O=C(CCCN1C(=O)/C(=C/c2ccco2)SC1=S)Nc1ccccc1`, the Potency is 12.6 µM (active).

On to `COc1ccccc1/C=C/C(=O)NC(=S)N1CCOCC1`, for which the Potency is 8.91 µM (active).

Regarding `O=C(NC(=S)NC1CCCCC1)c1ccc(Cl)cc1`, the Potency entry is “inactive”.
